SMN2 splice up = SMN2 splice variant enhancement | HEK293 SMN2-luciferase splicing reporter, luminescence, 30-36 h | Potency, µM (titrated, usually from 46.1 µM), inactives show at the highest dose activity change, positive = activation, hits mostly activators | actives 2.8% (n = 210,000); further: % of control where 0% means no effect; nearly all actives have a fitted effect of over 55% in size
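HEK293 cells carry an SMN2 […]–luciferase reporter in which exon 7 inclusion puts luciferase in frame. Cells were plated 10-12 h before compound addition, then incubated 30-36 h at 37C. ONE-Glo luminescence was read; sodium butyrate at 4.5 mM final served as control.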
ELG1 repair inh = inhibitors of ELG1-dependent DNA repair in HEK293T cells. HEK293T ELG1-luciferase reporter, luminescence, 16 h; DNA damage induced by 5-fluorouridine. Potency, µM (series often up to 46.1 µM), without a hit: top-dose activity change, negative = inhibition, usual class: inhibitors. actives 2.3% (n = 330,000). AID 504467; further: on the % scale 0 is the no-effect control and ±100 the full control effect; nearly all actives have a fitted effect of over 55% in size
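5-Fluorouridine DNA damage + compound/DMSO, 2,000 cells/well, 16 h, 37 °C/5% CO2. ONE-Glo, 30 min RT, luminescence. Readout = decrease in reporter signal.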
ELG1 genotox = inducers of genotoxicity in HEK293T ELG1-luciferase cells. HEK293T ELG1-luciferase reporter, luminescence, 16 h. actives 1.3% (n = 330,000). Potency, µM (top dose mostly 46 µM), inactives show at the top dose activity change, positive = activation, most hits filed as activators. AID 504466; further: % of control where 0% means no effect; nearly all actives have a fitted effect of over 60% in size
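DMSO vehicle served as control against compound-treated ELG1-luciferase HEK293T cells; exposure lasted 16 hr at 37 °C and 5% CO2, followed by ONE-Glo luminescence detection after 30 min.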
NPC1 prom act = activates the NPC1 promoter; AID 485313; actives 2.4% (n = 320,000); Potency, µM (top dose mostly 9.22 µM), for the others: top-dose activation, actives largely listed as activators; Huh7 NPC1 promoter luciferase reporter, 24 h; further: % of control where 0% means no effect; nearly all actives have a fitted effect of over 60% in size
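NPC1 promoter–luciferase Huh7 cells; 24 h compound; luminescence.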
FLuc counter = counter-screen for miR-21 project: firefly luciferase inhibitors or activators | actives 6.9% (n = 360,000) | P08659 | Potency, µM (titrated, usually from 57.5 µM), inactives show at the highest dose activity change, negative = inhibition, most hits filed as inhibitors | purified FLuc, Km substrates, luminescence inhibition;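 further: plate controls were vehicle for no effect and reference inhibitor for full effect; nearly all actives have a fitted effect of over 55% in size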
Target sequence (P08659 whole entry, looked up): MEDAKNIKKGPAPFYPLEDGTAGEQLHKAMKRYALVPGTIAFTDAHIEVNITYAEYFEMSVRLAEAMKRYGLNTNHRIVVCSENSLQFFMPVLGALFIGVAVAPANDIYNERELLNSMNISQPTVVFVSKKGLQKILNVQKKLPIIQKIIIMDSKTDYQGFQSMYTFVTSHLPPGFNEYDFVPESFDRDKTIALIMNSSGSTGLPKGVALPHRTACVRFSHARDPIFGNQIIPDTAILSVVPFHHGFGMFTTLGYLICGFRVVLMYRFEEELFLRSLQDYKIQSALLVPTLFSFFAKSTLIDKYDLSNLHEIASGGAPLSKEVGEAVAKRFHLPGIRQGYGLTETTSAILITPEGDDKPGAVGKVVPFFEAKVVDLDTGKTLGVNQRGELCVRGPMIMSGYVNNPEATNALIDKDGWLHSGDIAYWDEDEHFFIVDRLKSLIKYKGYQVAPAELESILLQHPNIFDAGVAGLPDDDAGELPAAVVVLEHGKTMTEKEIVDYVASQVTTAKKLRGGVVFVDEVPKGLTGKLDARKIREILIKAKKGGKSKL
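Biochemical qHTS of compounds, final roughly 60 µM downward over six points, against 10 nM purified firefly luciferase using Km concentrations of substrates (10 uM D-luciferin, 10 uM ATP) in Tris acetate pH 7.5 buffer; luminescence output.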
Rab9 prom act = Rab9 promoter activation; actives 2.8% (n = 320,000); Huh7 Rab9 promoter-luciferase reporter, luminescence, 24 h; AID 485297; Potency, µM (doses to about 9.22 µM), inactives show at the highest dose activation, negative = inhibition, most hits filed as activators; further: % of control where 0% means no effect; nearly all actives have a fitted effect of over 60% in size
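Stable Rab9-luc Huh7, 1500 cells/well, 2 h settle; cmpd in DMSO, 24 h, 37 °C/5% CO2; luciferase reagent 10 min RT; luminescence.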
Active calls of the source: *; [ ] = dose if it differs, or a comment. Compounds with a hit are over-represented: about 9.4% of the library has one in this group of screens. The call rests on the fitted dose curve; in most records, active means well fitted curve in the direction sought with a large enough effect; inconclusive means small, poorly fitted or top-dose-only effect, or another doubt; inactive means no such curve, though single readings can be large; an effect the other way counts as inactive or inconclusive. Potency means the concentration at half of the fitted maximal effect.

`O=C(c1ccc2nc(Cc3ccccc3F)oc2c1)N1CCCC1` gave ELG1 repair inh inconclusive, ELG1 genotox 10µM*, NPC1 prom act 2.8µM*, FLuc counter 9.5µM* and Rab9 prom act 1.3µM*.
Cc1c([N+](=O)[O-])cc(C(=O)Nc2ccc(Cc3ccncc3)cc2)cc1[N+](=O)[O-] was read as SMN2 splice up -46%, ELG1 repair inh 10µM*, ELG1 genotox -11%, NPC1 prom act -3%, FLuc counter -16% and Rab9 prom act -1%.
Screening CC(C)(C)c1ccc(/C=C/C(=O)Nc2cccnc2)cc1 returned ELG1 repair inh inconclusive, ELG1 genotox 2.3µM*, NPC1 prom act 2µM*, FLuc counter 2.7µM* and Rab9 prom act 1.1µM*.
Screening Cc1ccc(Nc2nnc(-c3ccc(C)c(S(=O)(=O)N4CCOCC4)c3)c3ccccc23)c(C)c1 returned SMN2 splice up 1% and FLuc counter -12%.
Screening Cc1ccc2sc(NC(=O)c3ccc4c(c3)OCCO4)nc2c1C returned FLuc counter 2.7µM*.
`CCCCCCCCCCCCCCCC(=O)NCCCC(=O)O` gave SMN2 splice up 8%.
For O=C(CSc1ncccc1-c1nc2ccccc2[nH]1)Nc1ccc2c(c1)OCCO2 the results were SMN2 splice up -6%[1.84 µM], ELG1 repair inh -14%, ELG1 genotox 11%, NPC1 prom act 7%, FLuc counter 27µM* and Rab9 prom act 20%.
For CCc1ccc(OCC2c3cc(OC)c(OC)cc3CCN2C(=O)c2ccc(S(=O)(=O)N3CCCC3)cc2)cc1 (stereo not given) the results were FLuc counter -1%.
`COc1ccc(Cl)c2c1[nH]c1nc(SCc3ccccn3)nnc12` gave SMN2 splice up 6.3µM*, ELG1 repair inh inconclusive, ELG1 genotox 21µM*, NPC1 prom act 2.8µM*, FLuc counter 6µM* and Rab9 prom act 1.8µM*.
Cc1ccc2oc(C(=O)NCCCN3CCOCC3)c(C)c2c1 was read as ELG1 repair inh inconclusive, ELG1 genotox 18µM*, NPC1 prom act 3.2µM*, FLuc counter 13µM* and Rab9 prom act 4µM*.
Screening COc1cccc(-n2c(CN3CCN(c4ccc(C)cc4)C(C)C3)nc3ccc([N+](=O)[O-])cc3c2=O)c1 (stereo not given) returned SMN2 splice up -26%, ELG1 repair inh inconclusive, ELG1 genotox -4%, NPC1 prom act -1%, FLuc counter -1% and Rab9 prom act -2%.
For O=C(CSc1nc(-c2ccccc2)[nH]c1-c1ccccc1)Nc1ccc2c(c1)OCO2 the results were SMN2 splice up 24% and FLuc counter -14%.
`O=C(Nc1ccc(Cl)cc1C(F)(F)F)C(Sc1cccc[n+]1[O-])c1ccccc1` (stereo not given) gave SMN2 splice up 5.6µM*, ELG1 repair inh 0%, ELG1 genotox 0%, NPC1 prom act 0%, FLuc counter 0% and Rab9 prom act -6%.
Screening Cc1cccc(/C(N)=N/OC(=O)c2cccnc2)c1 returned ELG1 repair inh inconclusive, ELG1 genotox inconclusive, NPC1 prom act inconclusive, FLuc counter 9.5µM* and Rab9 prom act 4µM*.
Cc1ccc2nc(-c3ccc4c(c3)NC(=O)CO4)cn2c1 was read as ELG1 repair inh inconclusive, ELG1 genotox inconclusive, NPC1 prom act 1.6µM*, FLuc counter 0.85µM* and Rab9 prom act 1.1µM*.
COc1ccc(-c2cc(C(F)(F)F)n3ncc(-c4ccccc4)c3n2)cc1 was read as SMN2 splice up 0% and FLuc counter -3%.
Screening C=CCn1cnc2c(sc3nc(C)cc(C)c32)c1=O returned ELG1 repair inh inconclusive, ELG1 genotox inconclusive, NPC1 prom act 6%, FLuc counter 17µM* and Rab9 prom act 19%.
CN(C)c1ccc(N=Nc2cccc(F)c2)cc1 was read as ELG1 repair inh inconclusive, ELG1 genotox 0.65µM*, NPC1 prom act 2µM*, FLuc counter 0.24µM* and Rab9 prom act 3.5µM*.
`CCCCCCCCCCCCCCCC(=O)N[C@H](CN1CCOCC1)[C@H](O)c1ccccc1` gave SMN2 splice up -6%.
Screening CN(C)S(=O)(=O)c1ccc(C(=O)Nc2nnc(-c3ccco3)o2)cc1 returned SMN2 splice up -4%, ELG1 repair inh inconclusive, ELG1 genotox -3%, NPC1 prom act 2%, FLuc counter -15% and Rab9 prom act 15%.
FC(F)(F)COc1cc(-c2nnc(SCc3ccccc3)n2Cc2ccco2)cc(OCC(F)(F)F)n1 was read as ELG1 repair inh 18µM*, ELG1 genotox -14%, NPC1 prom act inconclusive, FLuc counter 2% and Rab9 prom act -5%.
`O=C(CON1C(=O)c2ccccc2C1=O)c1ccccc1` gave SMN2 splice up -7%[9.22 µM].
Screening CCOC(=O)Cn1cnc(-c2ccc([N+](=O)[O-])cc2)c1 returned SMN2 splice up inconclusive, ELG1 repair inh inconclusive, ELG1 genotox inconclusive, NPC1 prom act 23%, FLuc counter 12µM* and Rab9 prom act inconclusive.
`Cc1ccccc1Br` gave SMN2 splice up 2%.
Screening CCOc1ccc(C(=O)N2CC(=O)Nc3ccc(C)cc3C2c2ccc(F)cc2)cc1OCC (stereo not given) returned SMN2 splice up -4% and FLuc counter 5%.
Screening COc1cc(C(=O)N2CCN(c3ccccn3)CC2)cc(OC)c1OC returned ELG1 repair inh 17%, ELG1 genotox 8%, NPC1 prom act -3%, FLuc counter 11% and Rab9 prom act 4%.
Screening CC1Oc2ccccc2N(CC(=O)NCc2ccccc2)C1=O (stereo not given) returned ELG1 repair inh inconclusive, ELG1 genotox inconclusive, NPC1 prom act inconclusive, FLuc counter inconclusive and Rab9 prom act 4µM*.
O=C(/C=C/c1cccs1)Nc1nccs1 was read as SMN2 splice up 13µM*, ELG1 repair inh inconclusive, ELG1 genotox 18µM*, NPC1 prom act 1.8µM*, FLuc counter inconclusive and Rab9 prom act 2.2µM*.
Screening CCc1ccc(C2CC(=O)Oc3c2c(=O)n(C)c2ccccc32)cc1 (stereo not given) returned SMN2 splice up 6% and FLuc counter inconclusive.
